Compound activity from PubChem BioAssay.
hgDAF12 agonist = hgDAF-12 agonism, primary luciferase screen | HEK293 GAL4-hgDAF12 UAS-luciferase reporter, agonist luminescence; normalized to butyrate control | activation, % at 6.8 µM | hit rate 1.8% among 370,000 | AID 687014;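 active means activation above a cutoff set at the mean of all screened compounds plus 3 SD, cut at about 10% in these data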
DAX1 inh-1 = NR0B1 (DAX1) inhibition; AID 504766; hit rate 0.99% among 340,000; HEK293 Gal4-DAX1 luciferase reporter, luminescence; P51843; inhibition, % at 6.75 µM;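 active means inhibition above the mean over all tested compounds plus 3 SD, cut at about 4.2% in these data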;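 further: inhibition shows as a rise in luminescence from relieved DAX1 repression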
Target sequence (P51843 207-470 limits assumed): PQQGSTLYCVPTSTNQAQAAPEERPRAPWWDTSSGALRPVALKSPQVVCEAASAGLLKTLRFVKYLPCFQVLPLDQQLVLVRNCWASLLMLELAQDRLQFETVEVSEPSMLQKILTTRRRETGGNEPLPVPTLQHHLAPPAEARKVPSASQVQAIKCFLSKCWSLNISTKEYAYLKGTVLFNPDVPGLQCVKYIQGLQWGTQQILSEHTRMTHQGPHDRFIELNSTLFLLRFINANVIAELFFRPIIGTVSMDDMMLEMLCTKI
ssDAF12 agonist = activators of S. stercoralis DAF-12 nuclear receptor; AID 652126; hit rate 1% among 370,000; activation, % at 6.8 µM; HEK293 ssDAF-12/GRIP1 lit1-tk-luc reporter, luminescence; % of 3 µM dafachronic acid response;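 active means activation above the mean over all tested compounds plus 3 SD, cut at about 0.9% in these data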
hcDAF-12 act = activates DAF-12 receptor from parasite H. contortus. HEK293 hcDAF-12 lit1-tk-luc reporter, luminescence; 0% DMSO, 100% Δ7-dafachronic acid. activation, % at 6.8 µM. hit rate 1.4% among 370,000;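 active means activation above the mean of all tested compounds plus 3 SD, cut at about 5.5% in these data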
DAX1 inh-2 = inhibitors of DAX1 repression of SF-1 activated StAR promoter; HEK293T StAR-luciferase reporter, SF-1/DAX-1 repression relief; inhibition, % at 6.8 µM; hit rate 1.1% among 370,000; AID 652010;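 active means inhibition above the mean over all tested compounds plus 3 SD, cut at about 3.6% in these data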;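 further: higher inhibition means more luminescence from relief of DAX-1 repression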
LXR ag = counter-screen for hcDAF-12 agonists: agonists of human LXR-beta; 3,400 tested, under 10 active; activation, % at 6.8 µM; AID 743027; HEK293 Gal4-LXR tk-luc reporter, luminescence, 24 h; normalized: DMSO 0%, positive control 100%; shares compounds with hcDAF-12 act;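 active means mean percent activation of the reporter above a cutoff set as the average over tested compounds plus their standard deviation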
hcDAF12 ag = confirmation of H. contortus DAF-12 agonists; shares compounds with hcDAF-12 act; HEK293 hcDAF-12 lit1-tk-luc reporter, luminescence; % of Δ7-dafachronic acid response; activation, % at 6.8 µM; hit rate 61% among 3,400;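 active means mean activation across triplicate tests above the threshold derived from the earlier primary screen, cut at about 5.5% in these data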
Numbers stand for hits. Sampled rows, rich in hits. Any-hit rate of the full collection: about 4.1%.

Screening Nc1c(Br)cc2oc(-c3ccccc3)nc2c1Br returned hgDAF12 agonist inactive, DAX1 inh-1 5.0, ssDAF12 agonist 1.1, hcDAF-12 act 7.4, DAX1 inh-2 inactive, LXR ag inactive and hcDAF12 ag 17.
`O=C(CSc1nnc(-c2ccccn2)n1-c1ccccc1)Nc1ccc(OCc2ccccc2)cc1` gave hgDAF12 agonist inactive, ssDAF12 agonist inactive, hcDAF-12 act inactive and DAX1 inh-2 inactive.
Screening COc1cccc(CC(=O)Nc2ncc(C)s2)c1 returned hgDAF12 agonist inactive, DAX1 inh-1 inactive, ssDAF12 agonist inactive, hcDAF-12 act inactive and DAX1 inh-2 inactive.
Screening Cc1ccc(C2Nc3ccccc3-c3nc4ccccc4n32)o1 (stereo not drawn) returned hgDAF12 agonist 12, DAX1 inh-1 inactive, ssDAF12 agonist inactive, hcDAF-12 act 6.7, DAX1 inh-2 inactive, LXR ag inactive and hcDAF12 ag inactive.
`Cc1cc(N=Nc2ccc(C)c(N=Nc3cc(C)c(N)cc3N)c2)c(N)cc1N` gave hgDAF12 agonist 13, DAX1 inh-1 inactive, ssDAF12 agonist inactive, hcDAF-12 act 7.3, DAX1 inh-2 inactive, LXR ag inactive and hcDAF12 ag 12.
`C(=N\n1c2ccccc2c2ccccc21)/c1ccccc1` gave hgDAF12 agonist inactive, DAX1 inh-1 inactive, ssDAF12 agonist inactive, hcDAF-12 act 10.4, DAX1 inh-2 inactive, LXR ag inactive and hcDAF12 ag 5.9.
For Nc1ccc(C2=Nc3cccc4cccc(c34)N2)cc1 the results were hgDAF12 agonist inactive, DAX1 inh-1 inactive, ssDAF12 agonist inactive, hcDAF-12 act inactive and DAX1 inh-2 inactive.
COC(=O)C1CN(CCO)CCS(=O)(=O)N1Cc1cccc(Cl)c1 (stereo not drawn) was read as hgDAF12 agonist inactive, ssDAF12 agonist inactive, hcDAF-12 act inactive and DAX1 inh-2 inactive.
Screening Nc1ncnc2nc(SCCOc3ccc(Cl)cc3)[nH]c12 returned hgDAF12 agonist inactive, DAX1 inh-1 inactive, ssDAF12 agonist inactive, hcDAF-12 act inactive and DAX1 inh-2 inactive.
S=C1Nc2ccccc2CS1 was read as hgDAF12 agonist inactive, DAX1 inh-1 inactive, ssDAF12 agonist inactive, hcDAF-12 act inactive and DAX1 inh-2 inactive.
For Cc1ccc(C(=O)c2c3ccc(C(F)(F)F)cc3[n+]([O-])n2CCC(N)=O)cc1 the results were hgDAF12 agonist inactive, DAX1 inh-1 inactive, ssDAF12 agonist inactive, hcDAF-12 act 7.8, DAX1 inh-2 inactive, LXR ag inactive and hcDAF12 ag inactive.
`C[C@@H]1C[C@@H]2O[C@H]2CCCCC(=O)Cc2cc(O)cc(O)c2C(=O)O1` gave hgDAF12 agonist inactive, ssDAF12 agonist inactive, hcDAF-12 act inactive and DAX1 inh-2 inactive.
For Cc1nnc(-n2cccc2)s1 the results were hgDAF12 agonist inactive, ssDAF12 agonist inactive, hcDAF-12 act 7.2, DAX1 inh-2 inactive, LXR ag inactive and hcDAF12 ag inactive.
COc1ccc(-c2ncn(CCc3ccccc3OC)c2CC(C)C)cc1 was read as hgDAF12 agonist inactive, ssDAF12 agonist inactive, hcDAF-12 act inactive and DAX1 inh-2 inactive.
Screening CC(=O)Nc1sc2c(c1-c1nc3ccccc3s1)CCN(C)C2 returned hgDAF12 agonist inactive, ssDAF12 agonist inactive, hcDAF-12 act 14, LXR ag inactive and hcDAF12 ag 9.4.
For CC(C)NC(=O)N[C@@H]1C[C@@H]2O[C@@H](CO)CC[C@@H]2O[C@@H]1CCc1ccc(-c2ccc(F)cc2)cc1 the results were hgDAF12 agonist inactive, ssDAF12 agonist inactive, hcDAF-12 act inactive and DAX1 inh-2 inactive.
`CCc1nc2oc3ccccc3c(=O)c2c(=O)n1CCOC` gave hgDAF12 agonist inactive, DAX1 inh-1 inactive, ssDAF12 agonist inactive, hcDAF-12 act inactive and DAX1 inh-2 inactive.
Screening CCN(CC)C(=O)N1CCc2ccccc21 returned hgDAF12 agonist inactive, DAX1 inh-1 inactive, ssDAF12 agonist inactive, hcDAF-12 act 6.7, DAX1 inh-2 inactive, LXR ag inactive and hcDAF12 ag inactive.
